# Measurements as given in PubChem BioAssay (NCATS).
# Values joined by “and” are separate entries in the source; they are usually repeats but may differ in a detail not shown here. Equal entries are not always repeated. Records with an inconclusive call do not appear. A call without a number means that no potency is given here. Active and inactive are the calls of the source. Unless noted, calls come from the whole dose curve; as a rule, active = well fitted curve in the direction sought with a large enough effect; inconclusive = small, poorly fitted or top-dose-only effect, or another doubt; inactive = no such curve, though single readings can be large; an effect the other way counts as inactive or inconclusive.
# Legend:
# [1] = tested on: Tov-21-G; experiment: Primary qHTS to identify gynecologic anti-cancer compounds using libraries of approved drugs and bioactive compounds (AID 1345084); conditions: Gynecologic cancer cell panel viability, ATPlite luminescence, 48 h; series mostly up to 57.5 µM; note: nearly all actives have a fitted effect of over 55% in size; note: potency is the fitted concentration of half-maximal effect
# Procedure, shortened: (§1)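 Five-concentration response, 48 h; readout is ATP-driven luciferase luminescence.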
# [2] = tested on: Tov112D; experiment: as above; conditions: Gynecologic cancer cell panel viability, ATPlite luminescence, 48 h; series mostly up to 57.5 µM
# Procedure, shortened: as §1
# [3] = Drug repurposing screens with cells derived from glioblastoma tumor samples (AID 1345199); conditions: GBM patient neurospheres viability, ATP luminescence, 48 h; note: nearly all actives have a fitted effect of over 40% in size; note: potency is the fitted concentration of half-maximal effect
# Procedure, shortened: (§2)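 Four patient lines of CD133+ GBM neurospheres were screened at several concentrations; hits were retested in those lines plus three slower-growing GBM lines, using 48-hour treatment and ATP-based viability.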
# [4] = tested on: astro; experiment: as above; conditions: viability, ATP luminescence, 48 h; series mostly up to 45.9 µM
# Procedure, shortened: as §2
# [5] = tested on: SKOV3; experiment: Primary qHTS to identify gynecologic anti-cancer compounds using libraries of approved drugs and bioactive compounds (AID 1345084); conditions: Gynecologic cancer cell panel viability, ATPlite luminescence, 48 h; series mostly up to 57.5 µM; note: nearly all actives have a fitted effect of over 55% in size; note: potency is the fitted concentration of half-maximal effect
# Procedure, shortened: as §1
# [6] = molecular target: Nuclear receptor subfamily 1 group I member 2 (Rattus norvegicus) (UniProt Q9R1A7); experiment: qHTS assay for small molecule activators of the rat pregnane X receptor (rPXR) signaling pathway (AID 651751; call rule not given here); conditions: rPXR reporter cells, luciferase (One-Glo), 24 h
# Chain of Nuclear receptor subfamily 1 group I member 2 (Rattus norvegicus) (Q9R1A7 whole entry, looked up): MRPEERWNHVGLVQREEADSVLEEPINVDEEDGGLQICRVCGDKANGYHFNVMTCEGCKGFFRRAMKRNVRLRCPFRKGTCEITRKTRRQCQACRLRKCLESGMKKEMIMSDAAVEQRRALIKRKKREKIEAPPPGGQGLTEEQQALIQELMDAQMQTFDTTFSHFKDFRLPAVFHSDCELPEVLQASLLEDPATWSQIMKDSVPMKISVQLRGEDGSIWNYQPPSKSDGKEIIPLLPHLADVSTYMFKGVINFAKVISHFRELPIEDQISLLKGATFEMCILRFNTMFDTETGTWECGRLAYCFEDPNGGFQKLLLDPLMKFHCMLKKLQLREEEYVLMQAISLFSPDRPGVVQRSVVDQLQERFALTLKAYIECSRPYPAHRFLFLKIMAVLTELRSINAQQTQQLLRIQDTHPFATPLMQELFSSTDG
# [7] = tested on: PA-1; experiment: Primary qHTS to identify gynecologic anti-cancer compounds using libraries of approved drugs and bioactive compounds (AID 1345084); conditions: Gynecologic cancer cell panel viability, ATPlite luminescence, 48 h; series mostly up to 57.5 µM; note: nearly all actives have a fitted effect of over 55% in size; note: potency is the fitted concentration of half-maximal effect
# Procedure, shortened: as §1
# [8] = tested on: OV90; experiment: as above; conditions: Gynecologic cancer cell panel viability, ATPlite luminescence, 48 h; series mostly up to 57.5 µM
# Procedure, shortened: as §1
# [9] = qHTS assay for small molecule activators of the human pregnane X receptor (PXR) signaling pathway (AID 720659; call rule not given here)
# [10] = at 45.9 µM (top of the series), tumour line B
# [11] = at 45.9 µM (top of the series), tumour line D
# [12] = at 46 µM (top of the series), tumour line A
structure (smiles),measurement,setting,value
Clc1ccc(CCC(Cn2ccnc2)Sc2c(Cl)cccc2Cl)cc1 (stereo unspecified),Potency,[1],inactive
same,Potency,[2],inactive
same,"activity, negative = cell killing","[3]; at 21.2 µM (top of the series), tumour line B",-25.1% (inactive)
same,Potency,[3]; tumour line A,1.12 µM (active)
same,Potency,[4],inactive
CC(CCc1ccccc1)NC(C)C(O)c1ccc(O)cc1 (stereo unspecified),Potency,[5],inactive
same,Potency,[1],inactive
same,Potency,[2],inactive
same,"activity, negative = cell killing",[3]; [10],-9.92% (inactive)
same,"activity, negative = cell killing",[3]; [11],2.61% (inactive)
same,Potency,[3]; tumour line A,14.1 µM (active)
same,Potency,[4],inactive
N[C@@H](Cc1ccc(N(CCCl)CCCl)cc1)C(=O)O,Potency,[5],inactive
same,Potency,[1],inactive
same,max response,[6],1.48% (inactive) and 0.994% (inactive)
CNC(=O)N1N=C(c2ccc(N)cc2)c2cc3c(cc2CC1C)OCO3 (stereo unspecified),Potency,[7],inactive
same,Potency,[1],inactive
C#CCOC(C(=O)OCCN(C)C)(c1ccccc1)c1ccccc1,Potency,[8],inactive
same,Potency,[7],inactive
same,Potency,[1],inactive
same,Potency,[2],inactive
same,"activity, negative = cell killing",[3]; [10],3.88% (inactive)
same,"activity, negative = cell killing",[3]; [11],1.28% (inactive)
same,Potency,[4],inactive
CCC(=O)C(CC(C)N(C)C)(c1ccccc1)c1ccccc1 (stereo unspecified),Potency,[7],inactive
same,Potency,[1],inactive
same,Potency,[2],inactive
same,Potency,[4],inactive
C#CCN(C)[C@H](C)Cc1ccccc1,Potency,[8],inactive
same,Potency,[7],inactive
same,Potency,[1],inactive
same,Potency,[2],inactive
same,"activity, negative = cell killing",[3]; [10],-10.5% (inactive)
same,"activity, negative = cell killing",[3]; [11],-14.3% (inactive)
same,"activity, negative = cell killing",[3]; [12],-47.6% (inactive)
same,Potency,[4],inactive
Fc1ccc(C(OCCN2CCN(CCCc3ccccc3)CC2)c2ccc(F)cc2)cc1,Potency,[8],22.4 µM (active)
same,Potency,[4],22.4 µM (active)
CCC(COC(=O)c1cc(OC)c(OC)c(OC)c1)(c1ccccc1)N(C)C (stereo unspecified),Potency,[8],inactive
same,Potency,[7],inactive
same,Potency,[1],inactive
same,Potency,[2],inactive
same,Potency,[4],inactive
COc1ccc2c(c1OC)CN1CCc3cc4c(cc3C1C2)OCO4 (stereo unspecified),Potency,[5],inactive
same,Potency,[1],inactive
same,Potency,[2],inactive
O=c1[nH]c2ccccc2n1C1CCN(CCCC(c2ccc(F)cc2)c2ccc(F)cc2)CC1,Potency,[7],inactive
same,Potency,[1],inactive
same,Potency,[2],inactive
same,Potency,[3]; tumour line A,2.82 µM (active)
same,Potency,[3]; tumour line B,8.91 µM (active)
same,Potency,[3]; tumour line D,5.62 µM (active)
same,Potency,[4],17.8 µM (active)
same,outcome,[9],inactive
CC[N+]1(C)CCCC(OC(=O)C(O)(c2ccccc2)c2ccccc2)C1 (stereo unspecified),Potency,[7],inactive
same,Potency,[5],inactive
same,Potency,[1],inactive
same,Potency,[2],inactive
same,"activity, negative = cell killing",[3]; [10],-10.4% (inactive)
same,"activity, negative = cell killing",[3]; [11],-8.99% (inactive)
same,Potency,[4],inactive
CN1C[C@H](CNC(=O)OCc2ccccc2)C[C@@H]2c3cccc4c3c(cn4C)C[C@H]21,Potency,[8],inactive
same,Potency,[7],inactive
same,Potency,[1],inactive
same,Potency,[2],inactive
same,Potency,[4],inactive
C=C1C[C@@H]2[C@H](CC[C@]3(C)C(=O)CC[C@@H]23)[C@@]2(C)C=CC(=O)C=C12,Potency,[5],inactive
same,Potency,[2],inactive
same,Potency,[3]; tumour line A,12.6 µM (active)
same,Potency,[4],inactive
Cc1cc(SCc2sc(-c3ccc(C(F)(F)F)c(F)c3)nc2C)ccc1OCC(=O)O,Potency,[8],inactive
same,Potency,[7],inactive
same,Potency,[1],inactive
same,Potency,[2],inactive
same,max response,[6],13% (inactive)
CC(C)CC(N(C)C)C1(c2ccc(Cl)cc2)CCC1 (stereo unspecified),Potency,[8],inactive
same,Potency,[7],inactive
same,Potency,[1],inactive
same,Potency,[2],inactive
same,"activity, negative = cell killing",[3]; [10],-27.3% (inactive)
same,"activity, negative = cell killing",[3]; [11],-16.7% (inactive)
same,"activity, negative = cell killing",[3]; [12],-28.1% (inactive)
same,Potency,[4],inactive
CC[C@@H](CO)NC(=O)[C@@H]1C=C2c3cccc4[nH]cc(c34)C[C@H]2N(C)C1,Potency,[8],inactive
same,Potency,[7],inactive
same,Potency,[1],inactive
same,Potency,[2],inactive
same,"activity, negative = cell killing",[3]; [12],16.5% (inactive)
c1ccc(C2CC2)c(OCC2=NCCN2)c1,Potency,[8],inactive
same,Potency,[5],inactive
same,Potency,[1],inactive
same,Potency,[2],inactive
same,"activity, negative = cell killing",[3]; [10],-20.7% (inactive)
same,"activity, negative = cell killing",[3]; [11],-19.1% (inactive)
same,Potency,[3]; tumour line A,11.2 µM (active)
same,Potency,[4],inactive
